From PubChem BioAssay (NCI)
This is part of a sample that, as a whole, favours compounds with a hit. Of some 83,000 tested, about 20% had one in any assay.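 Single-dose data. Exposure time 48 hours. Values below 10 considered active.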 Active and inactive are the calls of the source.

test system: RPMI-8226 leukemia; test: NCI-60 one-dose screen, 48 h (100 = growth as untreated, 0 = no growth, -100 = all killed); details: 10 µM unless noted

Compound | growth
c1csc(-c2cn3nc(-c4c[nH]c5ccccc45)sc3n2)c1 | 17.1% (inactive)
O=C1C=CC2(O)OC/C(=C\c3ccccc3)C(O)=C2C1=O (centres undefined) | 0.943% (active)
C=C1CC[C@@H]2C(C)(C)[C@H](O)CC[C@@]2(C)[C@@H]1COc1ccc2ccc(=O)oc2c1 | 6.64% (active)
COC(=O)c1c(C)nc(C)c2c1C(=O)C=C(NCc1ccccc1)C2=O | 88.4% (inactive)
COC(=O)c1ccc2cc(OC)c(OC)cc2c1 | 101% (inactive)
O=C(c1cccc(N2CCOCC2)n1)c1c[nH]c2ccccc12 | 96.6% (inactive)
C=C[C@@]1(C)CC(=O)[C@@H](C(C)(C)c2cn(C)c3ccc(Br)cc23)C[C@@H]1O[Si](C)(C)C(C)(C)C | 87.5% (inactive)
COCCOC(C)C(/C=N/NC(N)=S)=N/NC(N)=S (centres undefined) | 36.2% (inactive)
Cc1cc(N2CCN(CC(=O)Nc3ccc4c(ccn4Cc4ccccc4)c3)CC2)nc(N2CCOCC2)n1 | 67% (inactive)
COc1ccc(C2CC(c3ccccc3)=NN2C(=O)c2cc(OC)c(OC)c(OC)c2)cc1O (centres undefined) | -20.5% (active)
Cc1ccc(O)c(NC(=O)c2cccc(Nc3ccnc(C(F)(F)F)c3)c2)c1 | -1.23% (active)
Cc1ncc(C(=O)Nc2ccc(CN3CCN(C)CC3)c(C(F)(F)F)c2)cc1C#Cc1cnc(N)c2ccc(C#N)cc12 | 7.42% (active)
Cc1nn(C)c2ncnc(N/N=C/c3cccc(O)c3O)c12 | -8.14% (active)
O=C(O)CC(C(=O)O)/C(=C\c1ccccc1)c1ccccc1 (centres undefined) | 102% (inactive)
Fc1ccc2[nH]cc(-c3nc(-c4c[nH]c5c(Cl)nccc45)cs3)c2c1 | 48.5% (inactive)
CCCN(CCSSCCNc1nc(N(C)O)nc(N(C)O)n1)c1nc(N(C)O)nc(N(C)O)n1 | 42.6% (inactive)
CCOC(=O)c1cn2ncnc(Oc3ccc(NC(=O)NC4CC4)c(Cl)c3)c2c1C | 61.3% (inactive)
COC1C(O)CC(OC2CC(OC3CC(O[C@@H]4C(=O)c5c(cc6cc(OC7CC(OC8CC(O)C(O)C(C)O8)C(O)C(C)O7)c(C)c(O)c6c5O)CC4[C@H](OC)[C@@H](O)C(C)=O)OC(C)C3O)OC(C)C2O)OC1C (some centres undefined) | 7.39% (active)
COC12C=C/C(=C(/C(=O)OCc3csc(SC)n3)C(=O)CCCCCCCCC3(OC)C=C/C(=C(/C(=O)OCc4cnc(SC)s4)C(=O)CCCCCCCC1)O3)O2 (centres undefined) | 1.53% (active)
COc1ccc(/C=C2\CN(C(=O)C(Cl)Cl)C/C(=C\c3ccc(OC)c(OC)c3)C2=O)cc1OC | -5.84% (active)
Cc1c2cnccc2c(C)c2c1c1cc(CO)ccc1n2C | -20.5% (active)
COc1ccc(C=Nc2c(C(=O)Nc3cccc(Cl)c3C)sc3nc(C)c(C(=O)/C=C/c4ccc(OC)cc4)cc23)cc1 | 14.9% (inactive)
O=[N+]([O-])c1c(O)c(Cl)cc(Cl)c1Cl | 97.9% (inactive)
CN1CCOCCN(C)Cc2ccc3ccc(cc3c2)CN(C)CCOCCN(C)Cc2ccc3ccc(cc3c2)C1 | 36.7% (inactive)
O=C1/C(=C/c2c[nH]c(=O)[nH]c2=O)SC(=S)N1Cc1ccccc1 | 101% (inactive)
O=Nc1ccc(NC(=O)Nc2ccc([N+](=O)[O-])cc2)cc1 | 44.1% (inactive)
N#Cc1nn(-c2cc(=O)[nH]c3ccc(Br)cc23)c(N)c1C#N | -29.7% (active)
C[C@H](c1nc2ccc(C#N)cc2[nH]1)[C@H]1CC[C@H]2[C@@H]3CCC4=CC(=O)CC[C@]4(C)[C@H]3CC[C@]12C | 20.3% (inactive)
CCOC(=O)C1=C(c2ccccc2)N=C2N(c3ccccc3)N=C(C(C)=O)N2C1c1ccc(F)cc1 (centres undefined) | 89.3% (inactive)
